Cav3 T inh – blocks human Cav3.2 T-type calcium channel; 100,000 tested, 4% active; B-score at 10 µM; Cav3.2-expressing cells, Fluo-4 calcium fluorescence FDSS; hits give low values; O95180;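 active means single-dose well whose peak fluorescence ratio is a statistical outlier from its plate by either plate-standardised score or position-corrected B-score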
CYP2C19 inh – blocks human cytochrome P450 2C19 | CYP2C19 Supersomes, luciferin-H EGE luminescence, 30 min | AID 778 | 96,000 tested, 21% active | inhibition, % at 5 µM;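 active means CYP2C19 inhibition above a set limit at 5 µM in the primary screen, cut at about 50% in these data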;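 further: plate controls were negative control wells for no effect and 2.5 mM tranylcypromine positive control for full effect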
CYP2C19 activ – increases human CYP2C19 enzyme activity | 96,000 tested, under 10 active | recombinant CYP2C19, luciferin-H EGE luminescence; hits give high values; 0 = fully inhibited enzyme, 1 = untreated enzyme | AID 1025 | activation factor at 5 µM | P33261;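 active means activation factor of at least 2 at 5 µM in the primary screen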;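 further: 0 = wells with 2.5 mM tranylcypromine and 1 = vehicle-only wells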
CYP2C9 inhib – inhibitors of human CYP2C9; CYP2C9 Supersomes, luciferin-H conversion, luminescence; inhibition, % at 5 µM; 96,000 tested, 20% active; P11712;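 active means blocking of liver enzyme CYP2C9 beyond about 50% at 5 µM, limit read from the data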
Target sequence (P11712 whole entry, looked up): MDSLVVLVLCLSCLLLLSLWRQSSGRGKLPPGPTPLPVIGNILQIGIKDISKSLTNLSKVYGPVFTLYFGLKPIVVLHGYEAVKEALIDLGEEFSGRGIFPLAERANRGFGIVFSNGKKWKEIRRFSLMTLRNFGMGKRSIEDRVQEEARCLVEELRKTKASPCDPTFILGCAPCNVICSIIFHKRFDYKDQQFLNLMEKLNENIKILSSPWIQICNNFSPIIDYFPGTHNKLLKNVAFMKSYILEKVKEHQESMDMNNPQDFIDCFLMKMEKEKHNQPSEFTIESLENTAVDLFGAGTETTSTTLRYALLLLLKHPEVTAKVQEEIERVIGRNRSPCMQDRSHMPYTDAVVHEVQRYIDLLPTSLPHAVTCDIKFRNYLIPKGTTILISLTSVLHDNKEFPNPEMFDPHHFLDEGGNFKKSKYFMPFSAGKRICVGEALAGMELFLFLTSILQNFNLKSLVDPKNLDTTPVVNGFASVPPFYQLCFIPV
CYP2C9 act – activators of human CYP2C9; 96,000 tested, 1.4% active; activation factor at 5 µM; P11712; recombinant CYP2C9, luciferin-H conversion, luminescence; hits give high values; factor 1 = untreated enzyme, 0 = blocked;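 active means activation factor of 2 or more for CYP2C9 at a 5 µM dose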;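 further: 0 = sulfaphenazole-blocked wells and 1 = vehicle-only wells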
* hit, by the source's call; / = no result shown. Sampled rows, rich in hits. Any-hit rate of the full collection: about 27%.

SMILES	Cav3 T inh	CYP2C19 inh	CYP2C19 activ	CYP2C9 inhib	CYP2C9 act
Cc1sc2nc(C3CC3)nc(NCCNS(C)(=O)=O)c2c1C	0.604	36.5	0.6	76.2*	0.2
O=C1C(Cl)=C(NCC2CCCO2)C(=O)N1CCc1ccccc1 (centres undefined)	-1.09	82.3*	0.2	66.2*	0.3
Cc1noc(/C=C/c2ccco2)c1S(=O)(=O)N1CCC(C(=O)N2CCc3ccccc3C2)CC1	/	35.2	0.6	73.2*	0.3
CCOC(=O)c1[nH]c(C)c(C(=O)N2CCN(C(=O)OCC)CC2)c1CC	0.683	0.7	1	9.6	0.9
CN(CC(=O)Nc1ccccn1)S(=O)(=O)c1ccc(Cl)cc1	-0.643	/	/	/	/
Cc1cc(C)nc(N2CCCC(C(=O)NC3CCCC3)C2)n1 (centres undefined)	0.754	58.0*	0.4	21.2	0.8
COc1ccc2cc(CN(Cc3cccs3)Cc3nnnn3Cc3ccccc3)c(=O)[nH]c2c1	-1.78	/	/	/	/
COc1ccc(S(=O)(=O)N(CCN2CCOCC2)Cc2cc(OC)ccc2OC)cc1	-0.474	81.4*	0.2	10.6	0.9
COc1ccccc1C(=O)Nc1nnc(-c2ccc3c(c2)CCCC3)o1	/	75.1*	0.2	-106.8	2.1*
CN(C)Cc1nc2c([nH]1)c(=O)n(C)c(=O)n2C	0.846	51.4*	0.5	6.3	0.9
CCC1CCc2c(sc(NC(=O)c3ccoc3C)c2C(N)=O)C1 (centres undefined)	0.804	9.3	0.9	42.2	0.6
O=C1OCCC1Sc1nc2ccccc2s1 (centres undefined)	0.168	61.6*	0.4	-88.4	1.9
O=[N+]([O-])c1nn(-c2ccccc2)n(O)c1=NCc1ccc2c(c1)OCO2	-3.28	77.2*	0.2	52.9*	0.5
Cc1ccc(Cn2nnc3c(=O)[nH]c(C4CCN(C(=O)c5cccs5)CC4)nc32)cc1	-1.18	45.3	0.5	72.4*	0.3
CCCCN(C)C(=O)CS(=O)(=O)Cc1nc(-c2cccc(OC)c2)oc1C	-1.96	39.9	0.6	27.9	0.7
CC1CCN(C(=S)NC(=O)C2CCCCC2)CC1	0.173	21.7	0.8	4.5	1
Cc1cc(C)c(C#N)c(SCSCc2ccccc2)n1	-2.13	99.2*	0	73.9*	0.3
Cc1ccc(CNC(=O)C2CCCN(S(=O)(=O)c3cnc[nH]3)C2)cc1 (centres undefined)	0.237	96.4*	0	67.0*	0.3
O=C(Nc1nc(-c2cccs2)c(-c2ccccc2)s1)c1ccco1	0.341	66.2*	0.3	96.0*	0
CC(=O)N1CN(CCCn2ccnc2)Cc2c1sc1c2CCCC1	/	94.2*	0.1	95.6*	0
COc1cc(C(=O)NCCCNc2nc3cc(C)cc(C)c3cc2C#N)cc(OC)c1OC	-0.302	57.4*	0.4	49.9	0.5
Cn1cc(Cl)c(C(=O)OCC(=O)Nc2ccccc2)n1	0.21	82.9*	0.2	21.8	0.8
CC(C)n1nc(C(=O)OCC(=O)c2c[nH]c3ccccc23)c2ccccc2c1=O	0.601	18.4	0.8	22.1	0.8
CCCOc1ccc(N2C(=O)CC(N3CCCC(C(=O)N4CCCC4)C3)C2=O)cc1 (centres undefined)	0.944	-2.7	1	7.1	0.9
CC(=O)c1c(C)nc(-c2ccc(Cl)cc2)nc1NC(=O)C(C)C	-3.73	62.1*	0.4	94.2*	0.1
SMILES	Cav3 T inh	CYP2C19 inh	CYP2C19 activ	CYP2C9 inhib	CYP2C9 act
COc1ccc(OC)c(C(=O)c2oc3ccccc3c2NC(C)=O)c1	-0.276	98.1*	0	48.8	0.5
COc1ccc(S(=O)(=O)N(CC(C)C)CC(C)C)c2cccnc12	0.0106	43.7	0.6	91.7*	0.1
O=C(c1ccccc1Cl)N1CCNCC1	/	-4.2	1	1.2	1
CN(C)C(=O)N1CCC(C(=O)NCC2CCCO2)CC1 (centres undefined)	/	-9.1	1.1	-5.6	1.1
Clc1cc(CSc2ccccc2)nc(-c2ccccc2)n1	0.0399	44.8	0.6	52.9*	0.5
Cn1c(SCC(=O)N2CCN(S(=O)(=O)c3ccc(Cl)cc3)CC2)nc2ccccc21	-0.706	57.6*	0.4	-103.2	2*
Oc1ccc2ccccc2c1/C=N/c1nc2c(s1)CCCC2	-0.0416	-7.3	1.1	16.7	0.8
C/C(N)=C(/C#N)C(=O)CSc1nnnn1-c1ccccc1	/	63.9*	0.4	-11.4	1.1
O=C(NC1CCCC1)c1cccc(NC(=O)c2ccco2)c1	0.316	-0.8	1	45.1	0.5
O=C(Nc1ccc(N2CCOCC2)nc1)c1ccc(Cl)cc1	/	-5.7	1.1	-14.3	1.1
Cc1ccc(OCC(=O)OC2CCS(=O)(=O)C2)cc1 (centres undefined)	-0.0888	21.4	0.8	-5.6	1.1
Cn1c2c(c(=O)[nH]c1=O)C(NC(=O)c1ccco1)(C(F)(F)F)C(=O)N2 (centres undefined)	0.171	-1.6	1	1.1	1
CCOc1cc(N2CCOCC2)c(OCC)cc1NC(=O)c1ccc(=O)n(Cc2ccccc2)n1	/	-0.5	1	4.5	1
Cc1ccc2[nH]c(=O)c(CN(Cc3ccc4c(c3)OCO4)Cc3nnnn3Cc3ccco3)cc2c1	-5.76*	99.1*	0	98.7*	0
CCCCn1c(SCC(=O)Nc2cc(C)on2)nc2ccccc2c1=O	0.938	18.1	0.8	9.7	0.9
CCc1ccc2[nH]c(=O)c(CN(CCCN3CCOCC3)C(=O)Nc3ccccc3)cc2c1	0.272	56.0*	0.4	48.2	0.5
CCOC(=S)N/C(=N\S(=O)(=O)c1ccc(C)cc1)c1ccccc1	1.37	46.5	0.5	90.7*	0.1
CCCCn1c(SCC(=O)NCc2ccco2)nc2cc(S(N)(=O)=O)ccc21	1.31	56.3*	0.4	67.5*	0.3
COC(=O)c1ccccc1NC(=S)NC(=O)COc1ccc(C)cc1	0.392	/	/	/	/
CC(C)CCNc1ncnc2c1nnn2Cc1ccccc1Cl	-0.824	15.1	0.8	-139.3	2.4*
COc1ccc2nc(Nc3nc(CSc4nnnn4-c4ccccc4)cc(=O)[nH]3)nc(C)c2c1	-0.507	29.4	0.7	22.1	0.8
Cc1ccc(C(c2nnnn2Cc2cccs2)N2CCN(Cc3ccc4c(c3)OCO4)CC2)cc1 (centres undefined)	-2.33	61.5*	0.4	39.8	0.6
O=C(CCCN1C(=O)c2cccnc2C1=O)N1CC(=O)N(CCc2ccccc2)C(=O)C1	-0.411	24.1	0.8	12.9	0.9
O=C(Nc1ccccc1)N1CCN(c2nc3ccccc3s2)CC1	-2.99	62.7*	0.4	59.0*	0.4
O=[N+]([O-])c1ccc(Oc2c(F)c(F)nc(N3CCCC3)c2F)cc1	/	40.2	0.6	4.8	1
COc1ccc(C2CC(c3ccc(Cl)c(Cl)c3)Nc3nc(N)nn32)cc1 (centres undefined)	-0.502	16.1	0.8	23.6	0.8

Assay outcomes from PubChem BioAssay.
